PubChem BioAssay AID1259343 (VanderVen Lab, College of Veterinary Medicine, Cornell …, 2017)
In all, about 6,200 compounds went through this assay and about 2,900 (47%) were called active. Cut-off read from the data, not from the text of the source: active = inhibition above about 50%; inactive = the rest. So high a share suggests a set chosen from earlier hits. This is one part of the list.

Assay: Mycobacterium tuberculosis growth inhibition, primary screen (AID 1259343)
Conditions: inhibition: at 10 µM, hits give high values; outcome: 10 uM
In the case of `CCN1CCc2c(sc(NC(=O)c3ccc(OC)cc3)c2-c2nc3ccccc3s2)C1`, the inhibition is reported as “inactive”. For `Fc1ccc(C2C=C3Oc4ccccc4N=C3NN2)cc1` (configuration not stated), the inhibition was 92.6% (active). For `CC(C)Oc1ccc2c(=O)cc(-c3ccccc3)oc2c1`, the inhibition was 58.7% (active). With `COc1cccc(C2=NN(C(C)=O)C(C(=O)N(CC(C)C)CC(C)C)O2)c1` (configuration not stated) the inhibition was -4.2% (inactive). With `Cc1nc2scc(-c3cccs3)c2c(=S)[nH]1` the inhibition was 85.4% (active). For `Cc1ccc(C2CC2C(=O)NS(=O)(=O)c2ccc(F)cc2)s1` (configuration not stated), the inhibition was -6% (inactive). With `O=[N+]([O-])c1ccc(N2CCNCC2)cc1NC1C2CC3CC(C2)CC1C3` (configuration not stated) the inhibition was 83.1% (active). With `CC(=O)O[C@H]1C[C@@H](OC(C)=O)C(C)(C)C2C[C@@H](OC(C)=O)[C@]3(C)C(CC[C@@]4(C)[C@H](c5ccoc5)C(=O)[C@H]5O[C@]543)[C@]21C` (some centres not stated) the inhibition was 36.2% (inactive). In the case of `O=C(Nc1nnc(-c2ccc(Cl)cc2)o1)c1ccncc1`, the inhibition is reported as 21.6% (inactive). For `NC(=O)CC1CCN(Cc2noc(Cc3ccc(Br)cc3)n2)CC1`, the inhibition was 24.6% (inactive). In the case of `Cn1cccc1C(=O)OCc1nc2scc(-c3ccccc3)c2c(=O)[nH]1`, the inhibition is reported as 37.5% (inactive). For `CC(C)c1nc(CNC(=O)c2cc(COc3c(F)cccc3F)on2)cs1`, the inhibition was 23.3% (inactive). In the case of `CCCCCCSC1=C(C#N)C2(CCCCC2)C(C#N)C(=O)N1` (configuration not stated), the inhibition is reported as 4.19% (inactive). With `COc1ccc(-c2nn(-c3ccccc3)cc2CN2CCN(c3cnccn3)CC2)c(F)c1` the inhibition was 62.9% (active). In the case of `CC(C)Cc1noc(CCCNC(=O)Nc2cccc(Cl)c2)n1`, the inhibition is reported as 55.1% (active). For `Cc1ccc(C)c(-c2csc(NC(=O)c3cccs3)n2)c1`, the inhibition was 42.1% (inactive). For `CC(C)c1cccc(N(C)Cc2cncn2C)c1`, the inhibition was 42.1% (inactive). With `O=c1c(-c2cccc(Br)c2)[n+]([O-])c2ccccc2n1O` the inhibition was 5.77% (inactive). For `O=C1CC(C(=O)NCc2ccccc2Cl)c2ccc(F)cc2N1` (configuration not stated), the inhibition was 87.3% (active). In the case of `c1ccc2c(c1)oc1c(NCC3CCCCC3)ncnc12`, the inhibition is reported as 23.3% (inactive). With `CC(C)c1cc(=O)[nH]c(-n2nc(-c3cccs3)cc2NC(=O)c2cc3ccccc3o2)n1` the inhibition was 100% (active). For `C=C1C2CC[C@@]3(C)[C@H](c4ccoc4)OC(=O)C[C@]13O[C@H]1CC(O)C(C)(C)C(CC(=O)OC)[C@@]21C` (some centres not stated), the inhibition was 79.9% (active). With `c1ccc2oc(COc3ccc4c(C5CC5)noc4n3)cc2c1` the inhibition was 81.1% (active). With `Cc1cccc(-c2ccc(NC(=O)C3CCN(C(=O)CCc4cnn(C)c4)CC3)cc2)c1` the inhibition was 87.8% (active). For `O=C1/C(=C/c2ccc(O)cc2)C(N2CCOCC2)=NN1c1ccc([N+](=O)[O-])cc1`, the inhibition was 36.6% (inactive). For `CC(C)=CCC/C(C)=C/C(=O)NCc1ccccn1`, the inhibition was -13% (inactive). In the case of `Nc1c([N+](=O)[O-])ccc2c1=[N+]([O-])C1(CCCCC1)[N+]=2[O-]`, the inhibition is reported as 101% (active). In the case of `S=c1[nH]nc(COc2ccccc2Cl)o1`, the inhibition is reported as -28.9% (inactive). In the case of `CC1CCCCC1Nc1ccc2nnc(C(F)(F)F)n2n1` (configuration not stated), the inhibition is reported as 22.4% (inactive). For `CCc1cc(=O)[nH]c(-n2nc(C)cc2NC(=O)C2c3ccccc3Oc3ccccc32)n1`, the inhibition was 101% (active). With `CN(C)C(=O)N1CCN(c2cc(-c3ccccc3)c3ccccc3n2)CC1` the inhibition was 30.6% (inactive). For `O=S(=O)(Nc1ccc(Br)c(C(F)(F)F)c1)c1ccc(F)cc1`, the inhibition was 81.1% (active). In the case of `CC(NCc1cc(=O)n2cc(Br)ccc2n1)c1cc(F)c(Cl)cc1Cl` (configuration not stated), the inhibition is reported as 27.6% (inactive). With `CC(C)(C)c1ccc(OCc2ccc(C(=O)OCC#N)cc2)cc1` the inhibition was -2.26% (inactive). With `COC(=O)c1ccc(-c2noc(CN3CCC(C(O)Cc4ccccc4)CC3)n2)cc1` (configuration not stated) the inhibition was 14.8% (inactive). For `O=C(O)c1ccc(CN2CCc3cc(-n4cccn4)cnc32)cc1`, the inhibition was 26.6% (inactive). With `c1ccc(Cc2nnc(SCc3cccc4ccccc34)o2)cc1` the inhibition was 4.35% (inactive). For `O=C(NS(=O)(=O)c1ccc(Cl)cc1F)c1cccc2cn[nH]c12`, the inhibition was 22.9% (inactive). In the case of `Cc1ccc(C#N)cc1NC(=O)c1ccc(C(F)(F)F)cc1`, the inhibition is reported as -17.1% (inactive). With `NC(Cc1ccc(F)cc1)c1csc(Nc2nccc(C(F)(F)F)n2)n1` (configuration not stated) the inhibition was 66.7% (active). In the case of `NC(=O)c1ccc(CSCc2cccc(F)c2)cc1`, the inhibition is reported as 19.5% (inactive). In the case of `CCc1c(C)nc(-n2nc(C)cc2NC(=O)c2ccc(F)c(F)c2)[nH]c1=O`, the inhibition is reported as 99.7% (active). In the case of `N#CC(C#N)=NNc1ccc2c(c1)OCO2`, the inhibition is reported as 45.5% (inactive). With `O=C1c2ccccc2S(=O)(=O)N1c1cccc(Cl)c1` the inhibition was “inactive”. In the case of `CCN=c1scc(C)n1N=Cc1ccc(Br)cc1`, the inhibition is reported as 10.9% (inactive). With `Cc1cc(Br)ccc1NCC(=O)N1CCCCC1` the inhibition was 95.6% (active). For `Cc1cc(C)cc(NC(=O)CSc2nccn(-c3ccc(F)cc3)c2=O)c1`, the inhibition was 48.7% (inactive). In the case of `CC(C)c1noc(-c2ccc(NC(=O)N3CCCC3)cc2)n1`, the inhibition is reported as 73.4% (active). With `Oc1ccc(CC2COCC(Cc3ccc(O)cc3)C2)cc1` (configuration not stated) the inhibition was 62.4% (active). For `CCc1ncc(CN2CCC(C(=O)Nc3ccc(Oc4ccccc4F)cc3)CC2)cn1`, the inhibition was 86.1% (active). For `CC(C)(C)C(=O)Nc1nc(CC23CC4CC(CC(C4)C2)C3)cs1`, the inhibition was 38% (inactive). For `OCC1(Cc2ccccc2F)CCCN(c2noc(-c3ccccc3)n2)C1` (configuration not stated), the inhibition was 17.3% (inactive). In the case of `Cc1cccc(-c2ccc(NC(=O)C3CCN(C(=O)c4ccc(F)cc4)CC3)cc2)c1`, the inhibition is reported as 81.5% (active). For `O=C(NCC(O)COc1cccc(Cl)c1Cl)C1CC1c1ccco1` (configuration not stated), the inhibition was 12.8% (inactive). For `Fc1c(F)c(F)c(NN=Cc2ccc3c(c2)OCO3)c(F)c1F`, the inhibition was 89.5% (active). In the case of `Cc1ncc(CN(C)C(=O)c2ccc(Cl)c(Cl)c2O)s1`, the inhibition is reported as 45.2% (inactive). With `N=c1oc2c([N+](=O)[O-])cc(Cl)cc2cc1-c1nc2ccccc2s1` the inhibition was -34.4% (inactive). With `Nc1nc(-c2cccs2)cs1` the inhibition was 76% (active). With `CCCCN(CC)C(=O)c1cc2c(=O)n3cccc(C)c3nc2s1` the inhibition was 35.8% (inactive). For `Fc1ccccc1-c1cnnc(NCCc2cccc(Cl)c2)n1`, the inhibition was 37.3% (inactive). For `O=C(NCc1ccco1)C12CC3CC(CC(C3)C1)C2`, the inhibition was 98.1% (active). For `O=C(N/N=C1/CCSc2c(F)cccc21)c1ccccc1`, the inhibition was 38% (inactive). In the case of `CCc1ccc(OCCCn2c(CO)nc3ccccc32)cc1`, the inhibition is reported as 77% (active). With `Fc1ccc(C=Cc2ccc3ccccc3n2)cc1` the inhibition was 32.5% (inactive). With `Cc1nn(CC(O)Cn2c(C)c(C)c3cccc(Cl)c32)c(C)c1Br` (configuration not stated) the inhibition was 25.1% (inactive). With `O=C1CCC2(CCCO2)CCN1Cc1ccc(C(F)(F)F)nc1` (configuration not stated) the inhibition was -2.37% (inactive). In the case of `c1ccc(CC(Cc2ccccc2)=NNc2nncc3ccccc23)cc1`, the inhibition is reported as 9.04% (inactive). For `O=C(N/N=C(\CC(=O)c1cccs1)C(F)(F)F)c1cccc(Br)c1`, the inhibition was 103% (active). With `c1ccc(-c2nc(NCCc3ccccn3)c3ccccc3n2)cc1` the inhibition was -27% (inactive). In the case of `COC(=O)c1nnn(-c2ccc(C)c(C)c2)c1C(=O)OC`, the inhibition is reported as 82.4% (active). In the case of `Cc1cc(=O)[nH]c(-n2nc(C3CC3)cc2NC(=O)c2c(F)cccc2F)n1`, the inhibition is reported as 99.2% (active). For `Cc1ccc(Sc2ccc(C(=O)NC3CC3)cn2)cc1`, the inhibition was 11.2% (inactive). For `O=C(NCCO)c1ccc(OCc2ccc(Cl)s2)cc1`, the inhibition was -5.18% (inactive). With `CN(Cc1cccc(C(F)(F)F)c1)C(=O)c1cn(Cc2ccccc2Cl)nn1` the inhibition was 20.9% (inactive). For `Cc1nc(-c2ccc(Cl)cc2)nc(N2CCNCC2)c1Cc1ccccc1`, the inhibition was 97.6% (active). For `COc1cc(CNc2ccc3nc(C)sc3c2)ccc1OC(F)F`, the inhibition was 78.4% (active). For `CN(C(=O)c1ccccc1)c1nnc(C23CC4CC(CC(C4)C2)C3)s1`, the inhibition was 70% (active). In the case of `COc1cc(/C=C/c2ncc(C(=O)O)s2)cc(Cl)c1OC`, the inhibition is reported as 80.2% (active). With `O=C(NCCn1nc(-c2cccnc2)ccc1=O)Nc1ccc(C(F)(F)F)cc1` the inhibition was 18.6% (inactive). In the case of `Cc1ccc(S(=O)(=O)NCCc2sc(-c3ccc(Cl)cc3)nc2C)s1`, the inhibition is reported as 76.3% (active). For `Cc1ccc(CNC(=O)c2c[nH]c3c(c(C)nn3-c3ccccc3)c2=O)cc1`, the inhibition was 49.8% (inactive). For `CC(=NNC(=S)NC(C)C)c1ccc(C(C)(C)C)cc1`, the inhibition was 5.89% (inactive). With `COc1ccc(Nc2nc3c(C)cccn3c(=O)c2/C=N\Nc2ccccc2)cc1` the inhibition was 88.8% (active). With `Oc1ccc2ccccc2c1C=NNc1nnc(-c2ncc[nH]2)c2ccccc12` the inhibition was 99% (active). For `CCCc1nc(C(=O)Nc2ccc(NC(=O)CC)c(Cl)c2)cs1`, the inhibition was 54% (active). With `Cc1cc(N)n(CC(=O)NCCn2c(C)cc3ccccc32)n1` the inhibition was -1.16% (inactive). In the case of `CCn1c(=S)[nH]c2sc3c(c2c1=O)CCCC3`, the inhibition is reported as 38.1% (inactive). In the case of `Cc1ccc(-c2noc(CSc3ncccn3)n2)cc1`, the inhibition is reported as 42.6% (inactive). For `O=[N+]([O-])c1cnc(Nc2cccc(Cl)c2)c([N+](=O)[O-])c1`, the inhibition was 97.7% (active). With `Cc1ccc(OCc2nc(CC(=O)N(C)CC3CCCCC3)cs2)cc1` the inhibition was 79.4% (active). For `Cc1cc(=O)[nH]c2sc(C(=O)Nc3ccc(Br)cc3)c(N)c12`, the inhibition was 79.5% (active). For `Oc1ccc(Br)cc1C=Nn1cc(-c2ccccc2)[nH]c1=S`, the inhibition was 25.5% (inactive). In the case of `CCCc1cc(=O)[nH]c(-n2nc(C)cc2NC(=O)c2ccccc2[N+](=O)[O-])n1`, the inhibition is reported as 101% (active). In the case of `CC(C)CCc1nc(Cn2c(C(F)(F)F)ccc(C(N)=O)c2=O)cs1`, the inhibition is reported as 11.8% (inactive). With `Clc1cccc(-c2ccc3nnc(Cl)nc3c2)c1` the inhibition was 101% (active). For `COc1ccc(CC(N)c2csc(Nc3cccc(OC)n3)n2)cc1` (configuration not stated), the inhibition was 85.1% (active). For `N#CC1=C(NC(=O)c2ccc(COc3ccc(Cl)cc3)cc2)CCC1`, the inhibition was 82.1% (active). With `CN(Cc1ccccc1O)C(=O)C1CCN(c2ccc(Cl)cn2)CC1` the inhibition was 35.1% (inactive). In the case of `CCOc1ccc(OCCOc2cccc(C(F)(F)F)c2)cc1`, the inhibition is reported as 84.9% (active). For `C=CCc1ccc(OC(C)C(=O)Nc2ccc(OC)cc2)c(OC)c1` (configuration not stated), the inhibition was 30.5% (inactive). In the case of `COc1cccc(C(=O)Nc2ccc(Oc3ccc(F)cc3)nc2)c1OC`, the inhibition is reported as 45% (inactive). In the case of `Clc1ccccc1CSc1ncnc2c1nnn2Cc1ccccc1`, the inhibition is reported as -14.6% (inactive).
